The whole screen tested about 340,000 compounds, of which about 730 (0.21%) were called active. The sample holds actives, similar compounds and a random draw of the others, so the mix is not that of the screen. Unmarked numbers belong to inactive results.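 Rule for the calls: active = inhibition above the mean over all tested compounds plus 3 SD (cut at about 21% in these data); inactive = the rest.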

The target of this assay is Toll-like receptor 9 (Homo sapiens) + Myeloid differentiation primary response protein MyD88 (Homo sapiens) (UniProt Q9NR96+Q99836). The assay can be described thus: inhibitors of TLR9-MyD88 association in cells, primary screen, cell-based, CHO, BLA complementation, fluorescence (AID 504734).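 Note: 0% = DMSO only wells and 100% = clavulanate BLA inhibitor control wells.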 Particulars: CHO BLA complementation TLR9-MyD88, CCF4 FRET ratio; at 4.98 µM; hits give high values.
Toll-like receptor 9 (Homo sapiens) + Myeloid differentiation primary response protein MyD88 (Homo sapiens), sequence (Q99836 whole entry, looked up): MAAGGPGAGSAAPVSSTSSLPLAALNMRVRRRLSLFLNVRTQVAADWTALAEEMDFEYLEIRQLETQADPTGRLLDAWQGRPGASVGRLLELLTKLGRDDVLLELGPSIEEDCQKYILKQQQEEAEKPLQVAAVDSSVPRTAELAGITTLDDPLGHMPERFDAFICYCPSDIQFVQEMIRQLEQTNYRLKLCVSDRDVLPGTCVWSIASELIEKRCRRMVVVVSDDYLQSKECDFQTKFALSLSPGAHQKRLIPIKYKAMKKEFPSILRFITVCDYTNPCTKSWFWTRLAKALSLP
Toll-like receptor 9 (Homo sapiens) + Myeloid differentiation primary response protein MyD88 (Homo sapiens), sequence (Q9NR96 whole entry, looked up): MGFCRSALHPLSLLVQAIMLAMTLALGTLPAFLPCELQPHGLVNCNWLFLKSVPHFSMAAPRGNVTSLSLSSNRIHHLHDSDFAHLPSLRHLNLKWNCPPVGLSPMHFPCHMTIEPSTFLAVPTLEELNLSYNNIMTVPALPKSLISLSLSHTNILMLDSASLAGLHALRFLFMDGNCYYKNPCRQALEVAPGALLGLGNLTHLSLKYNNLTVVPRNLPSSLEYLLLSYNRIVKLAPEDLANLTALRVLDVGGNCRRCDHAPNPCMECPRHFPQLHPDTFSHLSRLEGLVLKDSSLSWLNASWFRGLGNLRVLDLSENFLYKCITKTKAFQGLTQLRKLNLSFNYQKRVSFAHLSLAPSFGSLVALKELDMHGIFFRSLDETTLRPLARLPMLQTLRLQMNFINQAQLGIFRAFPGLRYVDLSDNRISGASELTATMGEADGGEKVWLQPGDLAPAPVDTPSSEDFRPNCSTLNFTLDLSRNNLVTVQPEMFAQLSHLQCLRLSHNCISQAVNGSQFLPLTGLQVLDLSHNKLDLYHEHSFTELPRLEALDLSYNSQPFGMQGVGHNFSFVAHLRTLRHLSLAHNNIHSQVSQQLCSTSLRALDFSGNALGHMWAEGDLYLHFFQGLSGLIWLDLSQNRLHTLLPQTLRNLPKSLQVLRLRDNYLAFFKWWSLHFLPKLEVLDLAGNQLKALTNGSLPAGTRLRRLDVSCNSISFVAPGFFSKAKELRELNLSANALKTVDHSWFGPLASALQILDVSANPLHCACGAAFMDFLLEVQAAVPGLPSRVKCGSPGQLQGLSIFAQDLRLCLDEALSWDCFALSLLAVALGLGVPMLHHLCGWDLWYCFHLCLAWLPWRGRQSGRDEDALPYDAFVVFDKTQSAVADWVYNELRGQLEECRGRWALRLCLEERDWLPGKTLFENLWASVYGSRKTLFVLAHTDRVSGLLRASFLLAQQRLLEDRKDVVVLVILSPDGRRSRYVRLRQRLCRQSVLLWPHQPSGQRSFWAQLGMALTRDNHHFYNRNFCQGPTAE
Consider `CN1CCN(c2ccncc2S(=O)(=O)N2CCCC2)CC1`, for which the inhibition is 3.95%. Take `O=S(=O)(c1cccc(C(F)(F)F)c1)N1c2ccccc2-n2cccc2C1c1cccnc1` (stereo unspecified): the inhibition was 2.97%. The value for `Cc1ccccc1C#CC1=CC(=O)CC(C)(C)C1` was 4.4%. In the case of `COc1ccc(C2CC(c3ccc(C)cc3)Nc3ncnn32)cc1` (stereo unspecified) it was 1.5%. The value for `O=C(COC(=O)c1c2c(nc3ccccc13)/C(=C\c1cccs1)CCC2)Nc1ccccc1Cl` was 22% (active); that for `Cc1nc2cc(NC(=O)Nc3cccc(F)c3)ccc2n1C` was 4.9%.

Turning to `Clc1ccc2c(c1)C1=C(C(c3ccncc3)O2)C(c2ccc(Br)cc2)n2ncnc2N1` (stereo unspecified), the inhibition was -8.31%. Turning to `COc1ccccc1C(=O)NC(=S)Nc1ccc(N2CCOCC2)cc1`, the inhibition is -9.36%. In the case of `Nc1c(C(=O)c2cccs2)sc2nsc(SCCN3CCCCC3)c12` it was 31.4% (active); in that of `Cc1[nH]c2ccccc2c1C(=O)C(=O)NCc1nnnn1-c1cccc(F)c1`, 7.75%. The value for `CC1CCCC(C)N1C(=O)COC(=O)c1ccccc1C(=O)c1ccccc1` (stereo unspecified) was -3.35%. Regarding `CCOC(=O)c1cc(-c2sc(NC(=O)c3ccccc3)nc2C)n(CCO)n1`, the inhibition is 2.6%. In the case of `CCCCCCN1C[C@H](O)[C@@H](n2cc(C3CC3)nn2)C[C@@H]1c1ccc(Cl)cc1` it was 2.49%; in that of `C[C@H](CO)N1C[C@H](C)[C@H](CN(C)C(=O)c2ccncc2)OCc2ccccc2-c2c(n(C)c3ccccc23)C1=O`, 7.41%; in that of `Cc1cc(OCC(=O)Nc2nccs2)c2c(C)c(C)c(=O)oc2c1`, -3.81%. The value for `COC(=O)Cc1cc(=O)oc2c(C)c(O)ccc12` was 21.6% (active). For the molecule `CCCCCCN1C[C@@H](O)[C@H](n2cc(COC(=O)c3ccccc3)nn2)C[C@@H]1c1ccc(Cl)cc1`, the inhibition was -2.39%. In the case of `CN1CN(C)c2ccc([N+](=O)[O-])c3cccc1c23` it was -8.31%; in that of `NC(=O)C1(Nc2ccccc2Cl)CCCC1`, -10.1%. With `C[C@H]1CN([C@@H](C)CO)C(=O)CCCn2cc(nn2)CO[C@@H]1CN(C)S(=O)(=O)c1cccc(C#N)c1`, the inhibition is -7.52%.

In the case of `Cc1ccc(Cc2c(-c3ccc(C)cc3)nc3c4ccccc4ccn23)cc1`, the inhibition was 0.71%. For the molecule `COc1ccc(NC(=O)CSc2nnnn2-c2cccc(OC)c2)cc1`, the inhibition was 13.5%. The value for `NS(=O)(=O)c1ccc(CNC(=O)c2cc(S(=O)(=O)N3CCOCC3)ccc2N2CCCC2)cc1` was -5.7%; that for `O=C(c1c(Cl)nc2sccn12)N1CCCc2ccccc21` was -2.96%; that for `CNC(=S)N/N=C/c1ccc(OCc2ccccc2)c(Br)c1` was 29.9% (active). Regarding `COc1ccccc1N1N=C(c2cccs2)CC1c1ccccc1` (stereo unspecified), the inhibition is 38.6% (active). In the case of `CCN(Cc1ccncc1)C(=S)Nc1ccccc1C` it was 3.02%. The value for `O=C(CCN1CCN(C/C=C/c2ccccc2)CC1)Nc1ccccc1Cl` was 2.63%; that for `NC(=S)NN=Cc1ccc(OC(=O)COc2cc(Cl)c(Cl)cc2Cl)cn1` was 12.2%.

As to `Cc1cc(C)nc(SCc2cn3c(C)cc(C)nc3n2)n1`, the inhibition was -17%. Regarding `CCN(CC)C(=O)C1=C(C)N(Cc2ccc(OC)cc2)C(=O)C(CC(=O)NCCCCc2ccccc2)C1` (stereo unspecified), the inhibition is -3.92%. In the case of `CC1(C)CCc2nc(SCc3ccccc3)c(C#N)cc2C1` it was -6.7%; in that of `CN(Cc1ccccc1)C(=O)c1cccc(C(=O)N(C)Cc2ccccc2)c1`, -10.2%; in that of `COc1cccc(C=CC(=O)C=CC=Cc2ccccc2)c1`, -5.47%.

In the case of `CCN(CC)C(=O)c1sc2nc(-c3ccccc3)ccc2c1N`, the inhibition is 1.41%.

In the case of `O=Cc1cn(-c2ccccc2)nc1-c1ccccn1`, the inhibition was -5.05%. With `CC(=O)COc1ccc2c(-c3ccccc3)cc(=O)oc2c1`, the inhibition is 3.27%. With `O=C(O)/C=C/c1ccc(S(=O)(=O)N2CCCCCC2)cc1`, the inhibition is -16.4%. The value for `Cc1cc2oc3ccc(NCCC4CCCN4C)cc3c(=O)c2cc1C` (stereo unspecified) was 24.9% (active); that for `CN1OC[C@@H]2CN[C@H](c3ccc(-c4ccccc4)cc3)C[C@@H]21` was 8.78%.

With `COc1ccc(-c2nc3cnccn3c2NC2CCCCC2)cc1-c1cccc(Cl)c1`, the inhibition is 40.9% (active). The value for `NC1=CC(=O)C(=O)c2cccnc21` was -3.3%. The value for `COc1ccc(-c2nc3cnccn3c2NC(C)(C)CC(C)(C)C)cc1O` was -0.94%; that for `C[N+](C)(C)CCNC(=O)c1cc[n+](Cc2ccccc2)c(/C=N/O)c1` was 22.8% (active); that for `Cc1cc2oc(=O)cc(CN3CCN(Cc4ccccc4)CC3)c2cc1C` was -18.4%. In the case of `Cc1cc(Cl)ccc1C(=O)C1CCCN(C(=O)c2ccc3c(c2)OCO3)C1` (stereo unspecified) it was -4.99%; in that of `CN(c1ccccc1)S(=O)(=O)c1ccc(C(=O)NCc2cccnc2)cc1`, 7.85%; in that of `CCN(CC(=O)Nc1ccc(NC(C)=O)cc1)C(=O)C1CC(=O)N(c2ccc3c(c2)OCCO3)C1` (stereo unspecified), -3.12%.

Take `O=C(CNC(=O)OCc1ccccc1)Oc1cc2oc(=O)cc(-c3ccccc3)c2cc1Cl`: the inhibition is 27.3% (active). `O=C1CCC(=O)N1CCC(=O)N(C(=O)NC1CCCCC1)C1CCCCC1`: the inhibition is 4%. The value for `NS(=O)(=O)c1ccc(NC(=O)COC(=O)c2ccco2)cc1` was -0.62%; that for `C[n+]1ccc(C(=O)NCc2ccccc2)cc1` was -10.2%; that for `CCOC(=O)C(C(=O)c1ccccc1)C(c1ccccc1)c1nccc2ccccc12` (stereo unspecified) was -3.27%. The value for `CC1(C)CC(=O)C(C2c3ccccc3S(=O)(=O)c3ccccc32)C(=O)C1` was 22.1% (active); that for `CCn1c(SCC(=O)N2CCCC2=O)nc2ccccc21` was -8.17%; that for `COc1cc(/C=C2\CCCc3c2nc2ccccc2c3C(=O)O)cc(Cl)c1O` was -7.09%.

As usually defined, the inhibition is the change of the read-out against control, counted positive when it falls.
